This experiment concerns the target pT7_6His-AlfaTag-HOXD13 (human, UniProt P35453 263-343). Description: PADIT-seq. As to conditions: dsDNA, one strand shown.
pT7_6His-AlfaTag-HOXD13, sequence (P35453 263-343): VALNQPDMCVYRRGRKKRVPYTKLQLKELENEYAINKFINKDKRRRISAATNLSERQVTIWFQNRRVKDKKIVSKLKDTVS
Regarding “CTCGAGGATATCAAGATCTGGCCTCGGCCTTTTAACGGGAACCTCTAGCTAGCCGACTCACTATAGGGATAATCGCCCTGAGCAAAGACC”, the binding signal was 1.98 ± 0.0882 log2FC.
With “CTCGAGGATATCAAGATCTGGCCTCGGCCATCTAAAAGGAACCTCTAGCTAGCCGACTCACTATAGGGATAATCGCCCTGAGCAAAGACC” the figure was -0.085 ± 0.105 log2FC.
Sequence “CTCGAGGATATCAAGATCTGGCCTCGGCGCGCTCGCGGGAACCTCTAGCTAGCCGACTCACTATAGGGATAATCGCCCTGAGCAAAGACC” returned a binding signal of -1.06 ± 0.163 log2FC.
“CTCGAGGATATCAAGATCTGGCCTCGGCTCCATAAAAGGAACCTCTAGCTAGCCGACTCACTATAGGGATAATCGCCCTGAGCAAAGACC” yielded a binding signal of 2.64 ± 0.0916 log2FC.
With “CTCGAGGATATCAAGATCTGGCCTCGGCGTTTTAGCTGGAACCTCTAGCTAGCCGACTCACTATAGGGATAATCGCCCTGAGCAAAGACC” the figure was -0.719 ± 0.136 log2FC.
“CTCGAGGATATCAAGATCTGGCCTCGGCTTTTTAAAGGGAACCTCTAGCTAGCCGACTCACTATAGGGATAATCGCCCTGAGCAAAGACC” came in with a binding signal of 2.54 ± 0.0796 log2FC.
In the case of “CTCGAGGATATCAAGATCTGGCCTCGGCTTTTTAACAGGAACCTCTAGCTAGCCGACTCACTATAGGGATAATCGCCCTGAGCAAAGACC” it was 2.05 ± 0.0793 log2FC; in that of “CTCGAGGATATCAAGATCTGGCCTCGGCAGTATAAAAGGAACCTCTAGCTAGCCGACTCACTATAGGGATAATCGCCCTGAGCAAAGACC”, 1.92 ± 0.0665 log2FC.
For “CTCGAGGATATCAAGATCTGGCCTCGGCATTTTAGGTGGAACCTCTAGCTAGCCGACTCACTATAGGGATAATCGCCCTGAGCAAAGACC”, the binding signal is 0.159 ± 0.111 log2FC.
Sequence “CTCGAGGATATCAAGATCTGGCCTCGGCGTTTTAAATGGAACCTCTAGCTAGCCGACTCACTATAGGGATAATCGCCCTGAGCAAAGACC” showed a binding signal of 1.63 ± 0.0846 log2FC.
Take “CTCGAGGATATCAAGATCTGGCCTCGGCCTTTTAAACGGAACCTCTAGCTAGCCGACTCACTATAGGGATAATCGCCCTGAGCAAAGACC”: the binding signal worked out at 2.06 ± 0.0696 log2FC.
With “CTCGAGGATATCAAGATCTGGCCTCGGCTAAGTAAAAGGAACCTCTAGCTAGCCGACTCACTATAGGGATAATCGCCCTGAGCAAAGACC” the figure was 0.166 ± 0.108 log2FC; with “CTCGAGGATATCAAGATCTGGCCTCGGCGGACTAAAAGGAACCTCTAGCTAGCCGACTCACTATAGGGATAATCGCCCTGAGCAAAGACC”, -0.896 ± 0.106 log2FC; with “CTCGAGGATATCAAGATCTGGCCTCGGCAGCCTAAAAGGAACCTCTAGCTAGCCGACTCACTATAGGGATAATCGCCCTGAGCAAAGACC”, -0.607 ± 0.118 log2FC.
With “CTCGAGGATATCAAGATCTGGCCTCGGCTAGTTAAAAGGAACCTCTAGCTAGCCGACTCACTATAGGGATAATCGCCCTGAGCAAAGACC” the figure was 2.53 ± 0.0756 log2FC.
With “CTCGAGGATATCAAGATCTGGCCTCGGCTTTTTAGACGGAACCTCTAGCTAGCCGACTCACTATAGGGATAATCGCCCTGAGCAAAGACC” the figure was -0.513 ± 0.133 log2FC.
Turning to “CTCGAGGATATCAAGATCTGGCCTCGGCGTTTTAGCGGGAACCTCTAGCTAGCCGACTCACTATAGGGATAATCGCCCTGAGCAAAGACC”, the binding signal is -0.00405 ± 0.124 log2FC.
Sequence “CTCGAGGATATCAAGATCTGGCCTCGGCTGTCTAAAAGGAACCTCTAGCTAGCCGACTCACTATAGGGATAATCGCCCTGAGCAAAGACC” displayed a binding signal of -0.572 ± 0.102 log2FC.
In the case of “CTCGAGGATATCAAGATCTGGCCTCGGCTTTTTAGCCGGAACCTCTAGCTAGCCGACTCACTATAGGGATAATCGCCCTGAGCAAAGACC” it was -0.442 ± 0.12 log2FC; in that of “CTCGAGGATATCAAGATCTGGCCTCGGCATAATAAAAGGAACCTCTAGCTAGCCGACTCACTATAGGGATAATCGCCCTGAGCAAAGACC”, 2.68 ± 0.0776 log2FC; in that of “CTCGAGGATATCAAGATCTGGCCTCGGCATTTTAAAAGGAACCTCTAGCTAGCCGACTCACTATAGGGATAATCGCCCTGAGCAAAGACC”, 2.49 ± 0.0611 log2FC.
With “CTCGAGGATATCAAGATCTGGCCTCGGCATTATAAAAGGAACCTCTAGCTAGCCGACTCACTATAGGGATAATCGCCCTGAGCAAAGACC”, the binding signal was found to be 2.37 ± 0.0729 log2FC.
With “CTCGAGGATATCAAGATCTGGCCTCGGCGCGATGGCGGGAACCTCTAGCTAGCCGACTCACTATAGGGATAATCGCCCTGAGCAAAGACC” the figure was -0.944 ± 0.133 log2FC; with “CTCGAGGATATCAAGATCTGGCCTCGGCATTTTAGTAGGAACCTCTAGCTAGCCGACTCACTATAGGGATAATCGCCCTGAGCAAAGACC”, 1.68 ± 0.0834 log2FC.
Consider “CTCGAGGATATCAAGATCTGGCCTCGGCCTTTTACAAGGAACCTCTAGCTAGCCGACTCACTATAGGGATAATCGCCCTGAGCAAAGACC”, for which the binding signal amounted to 3.37 ± 0.074 log2FC.
Turning to “CTCGAGGATATCAAGATCTGGCCTCGGCCACCTAAAAGGAACCTCTAGCTAGCCGACTCACTATAGGGATAATCGCCCTGAGCAAAGACC”, the binding signal was -0.327 ± 0.133 log2FC.
In the case of “CTCGAGGATATCAAGATCTGGCCTCGGCACTTGGGCGGGAACCTCTAGCTAGCCGACTCACTATAGGGATAATCGCCCTGAGCAAAGACC” it was -1.04 ± 0.114 log2FC; in that of “CTCGAGGATATCAAGATCTGGCCTCGGCCGCATACGCGGAACCTCTAGCTAGCCGACTCACTATAGGGATAATCGCCCTGAGCAAAGACC”, -1.09 ± 0.122 log2FC; in that of “CTCGAGGATATCAAGATCTGGCCTCGGCGACCTAAAAGGAACCTCTAGCTAGCCGACTCACTATAGGGATAATCGCCCTGAGCAAAGACC”, -0.787 ± 0.0956 log2FC.
With “CTCGAGGATATCAAGATCTGGCCTCGGCCTAGTAAAAGGAACCTCTAGCTAGCCGACTCACTATAGGGATAATCGCCCTGAGCAAAGACC” the figure was 2.42 ± 0.0781 log2FC; with “CTCGAGGATATCAAGATCTGGCCTCGGCCGCACGCGCGGAACCTCTAGCTAGCCGACTCACTATAGGGATAATCGCCCTGAGCAAAGACC”, -0.992 ± 0.148 log2FC.
“CTCGAGGATATCAAGATCTGGCCTCGGCCGCCCATAAGGAACCTCTAGCTAGCCGACTCACTATAGGGATAATCGCCCTGAGCAAAGACC”: the binding signal was -0.213 ± 0.101 log2FC.
Consider “CTCGAGGATATCAAGATCTGGCCTCGGCGTTTTAAAGGGAACCTCTAGCTAGCCGACTCACTATAGGGATAATCGCCCTGAGCAAAGACC”, for which the binding signal turned out to be 2.48 ± 0.082 log2FC.
In the case of “CTCGAGGATATCAAGATCTGGCCTCGGCCTTTTAATAGGAACCTCTAGCTAGCCGACTCACTATAGGGATAATCGCCCTGAGCAAAGACC” it was 2.68 ± 0.0826 log2FC.
Take “CTCGAGGATATCAAGATCTGGCCTCGGCGTTTTATTTGGAACCTCTAGCTAGCCGACTCACTATAGGGATAATCGCCCTGAGCAAAGACC”: the binding signal worked out at 2.98 ± 0.0869 log2FC.
With “CTCGAGGATATCAAGATCTGGCCTCGGCTGTGTAAAAGGAACCTCTAGCTAGCCGACTCACTATAGGGATAATCGCCCTGAGCAAAGACC” the figure was 1.46 ± 0.0852 log2FC.
Take “CTCGAGGATATCAAGATCTGGCCTCGGCTGAATAAAAGGAACCTCTAGCTAGCCGACTCACTATAGGGATAATCGCCCTGAGCAAAGACC”: the binding signal amounted to 0.859 ± 0.0895 log2FC.
The sequence “CTCGAGGATATCAAGATCTGGCCTCGGCCTTTTATCCGGAACCTCTAGCTAGCCGACTCACTATAGGGATAATCGCCCTGAGCAAAGACC” gave a binding signal of 0.939 ± 0.078 log2FC.
With “CTCGAGGATATCAAGATCTGGCCTCGGCGTTTTAATAGGAACCTCTAGCTAGCCGACTCACTATAGGGATAATCGCCCTGAGCAAAGACC” the figure was 2.63 ± 0.0918 log2FC.

The values above are taken from doi:10.1101/2024.03.05.583629.
